Potency and affinity values are given separately. Active and inactive are the calls of the source.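 Rule for the calls: active = cell killing with a fitted half-effect concentration at or below twice the top valid dose; inconclusive = flat curve with 30 to 70 percent drop, or poor fit; inactive = the rest.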

The experiment can be described thus: HEK293T cell cytotoxicity, dose response, cytotoxicity control, ATP luminescence, cherry-pick, set 6 (AID 1053126). The settings on record: HEK293T viability, CellTiter-Glo ATP luminescence, 72 h; series mostly up to 26 µM. (In general: ATP-based viability assays read luminescence as a measure of living cells.)
Take `Cc1ccc(NC(=O)Nc2ccnc(-c3cccnc3)n2)cc1`: the outcome was inactive.
As for `COc1cccc2c(=O)c3c(cnn3C)n(C)c12`, the entry is “inactive”.
As for `Cc1ccc(-c2nc3ccsc3c(=O)[nH]2)cc1`, the molecule was classed as inactive.
As for `Fc1ccc(-c2nc3ccccn3c2NCc2ccc3c(c2)OCO3)cc1`, the entry is “inactive”.
Under `N#CC1=C(N)OC2=C(C(=O)CCC2)C1c1cc2c(cc1Br)OCO2` (stereo not drawn) stands “inactive”; under `O=C(O)[C@@H]1CCCN1S(=O)(=O)c1cccc(S(=O)(=O)N2CCC[C@H]2C(=O)O)c1`, “inactive”; under `COc1ccccc1/C=N/Nc1nc(C)cc(=O)[nH]1`, “inactive”.
Under `CCN(CC)CCNC(=O)c1sc2nc(-c3ccccc3)cn2c1C` stands “inactive”; under `C#CCOc1ccc(C2C(C#N)=C(N)Oc3cc(O)ccc32)cc1` (stereo not drawn), “inactive”.
In the case of `C=CCc1c(O)c(CC)cc2c(C)cc(=O)oc12`, the result was inactive.
In the case of `CCOCCCNc1c(CC)c(C)c(C#N)c2nc3ccccc3n12`, the molecule was classed as inactive.
As for `Cc1cc(-n2c(=O)c(C#N)cc3c(=O)n4cccc(C)c4nc32)no1`, the entry is “inactive”; as for `O=C(NNc1c2ccccc2nc2ccccc12)c1ccc(O)cc1`, “inactive”.
As for `Cc1ccc(-n2c(C)cc(/C=N/NC(=O)Cn3c4ccccc4c(=O)c4ccccc43)c2C)cc1`, the entry is “inactive”.
As for `COc1ccc(NC(=O)C2CCC(CNS(=O)(=O)c3cccs3)CC2)cc1` (stereo not drawn), the entry is “inactive”; as for `CCN(CC)CCN1C2=C(C(=O)CC(C)(C)C2)C(c2cccc(F)c2)C2=C1CC(C)(C)CC2=O`, “inactive”; as for `CCOC(=O)c1c(C)n(C)c2ccc(OCC(O)CN3CCC(C)CC3)cc12` (stereo not drawn), “inactive”.
Consider `O=C(O)C1=CC[C@@H](c2ccc(Cl)cc2)N(S(=O)(=O)c2ccc(Cl)cc2)[C@H]1c1ccc(F)cc1`, for which the molecule was classed as inactive.

The values are drawn from PubChem BioAssay AID1053126 (Broad Institute, 2014).
